PubChem BioAssay (NCI)
About 79,000 compounds went through this panel and 15% of them were active in at least one assay; those are over-represented in the sample as a whole. Unmarked numbers belong to inactive results. Calls of active or inactive are those of the source. Rule as the data show it: active = growth inhibition above about 70%; inactive = the rest.

Experiments:
[1] = NCI Yeast Anticancer Drug Screen. Data for the rad52 strain (AID 147);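 also: 0% = growth of vehicle-treated control cultures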; conditions: S. cerevisiae rad52 mutant growth inhibition, hits give high values
Procedure, shortened: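 Growth of repair-deficient yeast cells was compared between compound-treated and vehicle-treated cultures to give percent inhibition.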

[2] = NCI Yeast Anticancer Drug Screen. Data for the wt1 strain (AID 149);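 also: 0% = growth of vehicle-treated wt1 cultures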; conditions: S. cerevisiae wt1 strain (SPY 50644) growth inhibition, hits give high values
Procedure, shortened: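 The wt1 strain was treated with compounds, and growth was compared with vehicle-treated cultures to give inhibition.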

[3] = NCI Yeast Anticancer Drug Screen. Data for the rad50EPP+ strain (AID 151);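 also: 0% = growth of vehicle-treated control cultures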; conditions: S. cerevisiae rad50 mutant strain, hits give high values
Procedure, shortened: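 Measured: growth inhibition of rad50EPP+ yeast. Reference: vehicle-treated controls. Screen uses strains with defined genetic alterations in DNA damage repair or cell cycle control.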

[4] = NCI Yeast Anticancer Drug Screen. Data for the mgt1 strain (AID 153); conditions: S. cerevisiae mgt1 mutant growth inhibition, hits give high values
Procedure, shortened: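 Compounds were applied to mgt1 mutant yeast, and growth was then compared against vehicle-treated control cultures to give percent inhibition.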

[5] = NCI Yeast Anticancer Drug Screen. Data for the rad50 strain (AID 155);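 also: 0% = growth of vehicle-only cultures of the same strain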; conditions: S. cerevisiae rad50 strain growth inhibition, hits give high values
Procedure, shortened: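 Cells are treated with compound, grown, and their growth is then scored against vehicle-only cultures of the same repair-deficient yeast strain.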

[6] = NCI Yeast Anticancer Drug Screen. Data for the mec2-1 strain (AID 157); conditions: S. cerevisiae mec2-1 strain, hits give high values
Procedure, shortened: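 Compounds were applied to mec2-1 yeast cells. Their growth was then compared with that of vehicle-treated cultures to give growth inhibition.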

[7] = NCI Yeast Anticancer Drug Screen. Data for the rad14 strain (AID 159);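 also: 0% = growth of vehicle-treated control cultures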; conditions: S. cerevisiae rad14 strain growth inhibition, hits give high values
Procedure, shortened: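 Readout: yeast growth inhibition, referenced to vehicle-only cultures. Strain bears a defined alteration in DNA damage repair.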

[8] = NCI Yeast Anticancer Drug Screen. Data for the sgs1 mgt1 strain (AID 161);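 also: 0% = growth of cultures given vehicle only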; conditions: S. cerevisiae sgs1 mgt1 strain, hits give high values
Procedure, shortened: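 Yeast cells carrying a defined DNA-repair defect were exposed to test compounds. Growth inhibition was measured relative to vehicle-treated controls.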

[9] = NCI Yeast Anticancer Drug Screen. Data for the CLN2oe strain (AID 163);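 also: 0% = growth of vehicle-only control cultures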; conditions: S. cerevisiae CLN2oe strain, hits give high values
Procedure, shortened: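 Cells of an engineered yeast line with disturbed cell-cycle regulation are treated with compound. Inhibition of growth is then calculated relative to the vehicle-treated reference.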

[10] = NCI Yeast Anticancer Drug Screen. Data for the cln2 rad14 strain (AID 165);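 also: 0% = growth equal to vehicle treated cultures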; conditions: S. cerevisiae cln2 rad14 strain, hits give high values
Procedure, shortened: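 Strain: cln2 rad14 yeast, altered in cell cycle control and DNA damage repair. Read-out: growth inhibition vs vehicle.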

[11] = NCI Yeast Anticancer Drug Screen. Data for the bub3 strain (AID 167); conditions: S. cerevisiae bub3 mutant strain, hits give high values
Procedure, shortened: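 Part of a panel of yeast mutants defective in DNA damage repair or cell cycle regulation. Each strain is grown with compound, and inhibition is calculated relative to solvent-treated cultures.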

[12] = NCI Yeast Anticancer Drug Screen. Data for the wt2 strain (AID 169);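 also: 0% = growth of vehicle-treated yeast cultures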; conditions: S. cerevisiae wt2 strain growth inhibition, hits give high values
Procedure, shortened: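 Growth of compound-treated yeast is measured and expressed as inhibition relative to vehicle-only controls.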

[13] = NCI Yeast Anticancer Drug Screen. Data for the mlh1 strain (AID 171);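 also: 0% = growth of vehicle-treated control cultures of the same strain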; conditions: S. cerevisiae mlh1 strain growth inhibition, hits give high values
Procedure, shortened: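 Test agents were incubated with yeast bearing a defined DNA damage repair or cell cycle control alteration; values are growth inhibition normalised to vehicle-treated cultures.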

[14] = NCI Yeast Anticancer Drug Screen. Data for the sgs1 strain (AID 173);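 also: 0% = growth of vehicle-only control cultures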; conditions: S. cerevisiae sgs1 mutant, hits give high values
Procedure, shortened: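 Strain with an altered DNA repair or cell cycle pathway exposed to compound. Growth then measured. Value = inhibition versus vehicle control.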

[15] = NCI Yeast Anticancer Drug Screen. Data for the mlh1 rad18 strain (AID 175); conditions: S. cerevisiae mlh1 rad18 strain growth inhibition, hits give high values
Procedure, shortened: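 A repair-deficient yeast strain is exposed to test compound, and growth is scored relative to vehicle-treated controls.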

[16] = NCI Yeast Anticancer Drug Screen. Data for the rad18 strain (AID 177); conditions: S. cerevisiae rad18 mutant growth inhibition, hits give high values
Procedure, shortened: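 DNA-repair-defective yeast; compound treatment; growth inhibition scored against vehicle.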

[17] = at 5.0 µM (retest, dose inferred, filed as 0.5)
[18] = at 50.0 µM (retest, dose inferred, filed as 5.0)

Cc1ccc(N)c(S)c1
growth inhibition ([1]; at 1.2 µM): -56%
growth inhibition ([1]; at 3.7 µM): -52%
growth inhibition ([1]; at 11.0 µM): -12%
growth inhibition ([1]; at 33.0 µM): 88% (active)
growth inhibition ([1]; at 100.0 µM): 97% (active)
growth inhibition ([2]; at 1.2 µM): -23%
growth inhibition ([2]; at 3.7 µM): -29%
growth inhibition ([2]; at 11.0 µM): -19%
growth inhibition ([2]; at 33.0 µM): 75% (active)
growth inhibition ([2]; at 100.0 µM): 99% (active)
growth inhibition ([3]; at 1.2 µM): -49%
growth inhibition ([3]; at 3.7 µM): -39%
growth inhibition ([3]; at 11.0 µM): 76% (active)
growth inhibition ([3]; at 33.0 µM): 95% (active)
growth inhibition ([3]; at 100.0 µM): 91% (active)
growth inhibition ([4]; at 1.2 µM): -11%
growth inhibition ([4]; at 3.7 µM): -13%
growth inhibition ([4]; at 11.0 µM): 15%
growth inhibition ([4]; at 33.0 µM): 98% (active)
growth inhibition ([4]; at 100.0 µM): 99% (active)
growth inhibition ([5]; at 1.2 µM): -34%
growth inhibition ([5]; at 3.7 µM): -27%
growth inhibition [5, 17]: 1%
growth inhibition ([5]; at 11.0 µM): -4%
growth inhibition ([5]; at 33.0 µM): 91% (active)
growth inhibition [5, 18]: 77% (active)
growth inhibition ([5]; at 50.0 µM): 10.4%
growth inhibition ([5]; at 100.0 µM): 94% (active)
growth inhibition ([6]; at 1.2 µM): -24%
growth inhibition ([6]; at 3.7 µM): -15%
growth inhibition [6, 17]: -19%
growth inhibition ([6]; at 11.0 µM): -9%
growth inhibition ([6]; at 33.0 µM): 96% (active)
growth inhibition [6, 18]: 75% (active)
growth inhibition ([6]; at 50.0 µM): 36.3%
growth inhibition ([6]; at 100.0 µM): 98% (active)
growth inhibition ([7]; at 1.2 µM): -43%
growth inhibition ([7]; at 3.7 µM): -36%
growth inhibition ([7]; at 11.0 µM): -22%
growth inhibition ([7]; at 33.0 µM): 55%
growth inhibition ([7]; at 100.0 µM): 96% (active)
growth inhibition [8, 17]: -1%
growth inhibition [8, 18]: 36%
growth inhibition ([8]; at 50.0 µM): 80.3% (active)
growth inhibition ([9]; at 1.2 µM): -15%
growth inhibition ([9]; at 3.7 µM): -3%
growth inhibition ([9]; at 11.0 µM): 13%
growth inhibition ([9]; at 33.0 µM): 93% (active)
growth inhibition ([9]; at 100.0 µM): 99% (active)
growth inhibition [10, 17]: 35%
growth inhibition [10, 18]: 63%
growth inhibition ([10]; at 50.0 µM): -1.5%
growth inhibition ([11]; at 1.2 µM): -35%
growth inhibition ([11]; at 3.7 µM): -11%
growth inhibition [11, 17]: 15%
growth inhibition ([11]; at 11.0 µM): 48%
growth inhibition ([11]; at 33.0 µM): 98% (active)
growth inhibition [11, 18]: 92% (active)
growth inhibition ([11]; at 50.0 µM): 81.5% (active)
growth inhibition ([11]; at 100.0 µM): 98% (active)
growth inhibition ([12]; at 1.2 µM): -48%
growth inhibition ([12]; at 3.7 µM): -25%
growth inhibition ([12]; at 11.0 µM): -4%
growth inhibition ([12]; at 33.0 µM): 93% (active)
growth inhibition ([12]; at 100.0 µM): 99% (active)
growth inhibition ([13]; at 1.2 µM): -19%
growth inhibition ([13]; at 3.7 µM): -3%
growth inhibition ([13]; at 11.0 µM): 26%
growth inhibition ([13]; at 33.0 µM): 98% (active)
growth inhibition ([13]; at 100.0 µM): 97% (active)
growth inhibition ([14]; at 1.2 µM): -29%
growth inhibition ([14]; at 3.7 µM): -34%
growth inhibition ([14]; at 11.0 µM): 14%
growth inhibition ([14]; at 33.0 µM): 98% (active)
growth inhibition ([14]; at 100.0 µM): 98% (active)
growth inhibition [15, 17]: 20%
growth inhibition [15, 18]: 95% (active)
growth inhibition ([15]; at 50.0 µM): 92.2% (active)
growth inhibition ([16]; at 1.2 µM): -48%
growth inhibition ([16]; at 3.7 µM): -37%
growth inhibition ([16]; at 11.0 µM): -22%
growth inhibition ([16]; at 33.0 µM): 42%
growth inhibition ([16]; at 100.0 µM): 90% (active)

Cc1ccc(S/N=C\c2ccccc2O)cc1
growth inhibition ([1]; at 1.2 µM): 1%
growth inhibition ([1]; at 3.7 µM): -6%
growth inhibition ([1]; at 11.0 µM): -3%
growth inhibition ([1]; at 33.0 µM): 0%
growth inhibition ([1]; at 100.0 µM): 8%
growth inhibition ([2]; at 1.2 µM): -1%
growth inhibition ([2]; at 3.7 µM): 0%
growth inhibition ([2]; at 11.0 µM): 0%
growth inhibition ([2]; at 33.0 µM): 1%
growth inhibition ([2]; at 100.0 µM): 1%
growth inhibition ([3]; at 1.2 µM): 4%
growth inhibition ([3]; at 3.7 µM): 3%
growth inhibition ([3]; at 11.0 µM): 6%
growth inhibition ([3]; at 33.0 µM): 17%
growth inhibition ([3]; at 100.0 µM): 35%
growth inhibition ([4]; at 1.2 µM): 2%
growth inhibition ([4]; at 3.7 µM): -1%
growth inhibition ([4]; at 11.0 µM): 1%
growth inhibition ([4]; at 33.0 µM): 7%
growth inhibition ([4]; at 100.0 µM): -1%
growth inhibition ([5]; at 1.2 µM): -2%
growth inhibition ([5]; at 3.7 µM): -12%
growth inhibition [5, 17]: -130%
growth inhibition ([5]; at 11.0 µM): 2%
growth inhibition ([5]; at 33.0 µM): 12%
growth inhibition [5, 18]: 79% (active)
growth inhibition ([5]; at 50.0 µM): 89.6% (active)
growth inhibition ([5]; at 100.0 µM): 6%
growth inhibition ([6]; at 1.2 µM): 0%
growth inhibition ([6]; at 3.7 µM): 3%
growth inhibition [6, 17]: -48%
growth inhibition ([6]; at 11.0 µM): -11%
growth inhibition ([6]; at 33.0 µM): -1%
growth inhibition [6, 18]: -4%
growth inhibition ([6]; at 50.0 µM): 73.6% (active)
growth inhibition ([6]; at 100.0 µM): 7%
growth inhibition ([7]; at 1.2 µM): -2%
growth inhibition ([7]; at 3.7 µM): -6%
growth inhibition ([7]; at 11.0 µM): -4%
growth inhibition ([7]; at 33.0 µM): -3%
growth inhibition ([7]; at 100.0 µM): 1%
growth inhibition [8, 17]: -59%
growth inhibition [8, 18]: 53%
growth inhibition ([8]; at 50.0 µM): 62%
growth inhibition ([9]; at 1.2 µM): 2%
growth inhibition ([9]; at 3.7 µM): 1%
growth inhibition ([9]; at 11.0 µM): 2%
growth inhibition ([9]; at 33.0 µM): 2%
growth inhibition ([9]; at 100.0 µM): 4%
growth inhibition [10, 17]: -58%
growth inhibition [10, 18]: -23%
growth inhibition ([10]; at 50.0 µM): 34.9%
growth inhibition ([11]; at 1.2 µM): -4%
growth inhibition ([11]; at 3.7 µM): -6%
growth inhibition [11, 17]: -59%
growth inhibition ([11]; at 11.0 µM): -2%
growth inhibition ([11]; at 33.0 µM): -5%
growth inhibition [11, 18]: 47%
growth inhibition ([11]; at 50.0 µM): 76.5% (active)
growth inhibition ([11]; at 100.0 µM): 4%
